High-throughput results from PubChem BioAssay.
Pf Dd2 inh: Plasmodium falciparum Dd2 growth inhibition. P. falciparum Dd2 growth, SYBR Green, 72 h. Potency, µM (series often up to 28.9 µM), usual class: inhibitors. actives 4.3% (n = 120,000); active = well fitted inhibition curve with a large enough effect; note: nearly all actives have a fitted effect of over 65% in size
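Readout: SYBR Green fluorescence, 485 nm excitation, 535 nm emission, after ~16 h lysis at 37C. Before that, Dd2-infected red cells (2.5% hematocrit) grew 72 h with compound, 29 uM top final concentration.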
Large screens that a line does not name were inactive. Only a selection was taken, and hits are over-represented in it overall.

CC(C)CC(=O)NCCC1CCN(C(=O)Nc2cc(F)ccc2F)CC1	none
Cc1ccc(CN2CC[C@@H]3[C@H]2C(=O)NC[C@H](CCC(=O)Nc2ccccc2)N3C)cc1	Pf Dd2 inh 11µM
CCOc1ccc(-c2cn3c(n2)sc2cc(C(=O)NCCCN4CCCCC4)ccc23)cc1	Pf Dd2 inh 2.51µM
COc1ccc(NC(=O)C2CCN(c3cc(C(F)(F)F)ncn3)CC2)cc1	none
COCC(=O)N1CCN(C2CCN(Cc3ccccn3)C2=O)CC1 (stereo unspecified)	none
O=C(NCc1cccnc1)C1CCN(c2cn[nH]c(=O)c2)C1 (stereo unspecified)	none
CN(Cc1ccccc1F)C1CCOc2ccccc21 (stereo unspecified)	none
Cc1cn2nc(C(=O)NCCc3ccccc3)cc2c(N2CCCC2)n1	none
CCn1c2ccccc2c2cc(NC(=O)COc3cccc(C)c3)ccc21	none
Cc1ccc(C(=O)N2CCC3(CC2)NC(=O)N(c2ccccc2)N3)cc1C	none
COc1ccc(C(=O)N2CCCC3(COc4ccccc4C(=O)N3)C2)cc1 (stereo unspecified)	none
COCCOc1ccc(C(=O)N[C@@H]2CN(C(=O)NCc3ccccc3)CCC[C@H]2O)cc1	none
Cc1ccc(C)c(-c2cc3c(=O)n(CCNC(=O)c4ccc(C#N)cc4)ccn3n2)c1	none
Cc1ccccc1Nc1sc(C(=O)c2ccccc2)c(N)c1S(C)(=O)=O	none
COc1ccc(-c2ccc3c(N)c(C(=O)Nc4ccc(C(F)(F)F)cc4)sc3n2)cc1OC	none
CCCNC(=O)[C@@H]1Cc2cn(Cc3c(C)noc3C)c3cccc(c23)[C@H](CC(C)C)N1	Pf Dd2 inh 11µM
CCOc1ccc(C(=O)NCCn2ccn3nc(-c4ccc(OC)cc4)cc3c2=O)cc1	none
Cc1ccc(-n2ncc(C(=O)NCc3ccccn3)c2C2CCN(C(=O)OC(C)(C)C)CC2)cc1C	none
CN1C[C@@H]2CCCN3CCC[C@@H]([C@H]23)[C@H]1CCCC(=O)NC1CC1	none
CC1(C(=O)NCc2ccncc2)CCCc2cnc(NCc3ccccc3)nc21 (stereo unspecified)	none
CC(C)c1ccc(C2=CC(c3cccc(Cl)c3)n3ncnc3N2)cc1 (stereo unspecified)	none
Cc1ccc(-c2cc3c(n2-c2ccc(C)cc2)CC(C)(C)CC3=O)cc1	none
O=c1[nH]c(C2CCCN(Cc3ccc(OC(F)(F)F)cc3)C2)nn1-c1ccc(Cl)cc1 (stereo unspecified)	none
O=C(O)CCC(=O)N1CCCC2(Cc3ccccc3N(C(=O)c3ccc(Cl)cc3)C2)C1 (stereo unspecified)	none
COC(=O)[C@H](Cc1ccc(OC)cc1)NC(=O)[C@@H]1CN(C(=O)c2cccc(F)c2)CCN1C(C)=O	none
O=C(CCNc1c(-c2cccc(F)c2)nc2cnccn12)NCc1ccc(Cl)cc1	none
CCC(=O)NC1CCN(C(=O)N2CC3CC(C2)[C@H]2CCCC(=O)N2C3)CC1 (stereo partly specified)	none
CN(C)C[C@@H]1CN(C2CCOCC2)C[C@H]1NC(=O)Cc1ccc(F)cc1	none
c1cncc(C2=NOC3(CCN(CC4CCCCC4)CC3)C2)c1	none
CCOc1cc(C(=O)Nc2ccc3nc(N4CCN(C)CC4)cc(C)c3c2)cc(OCC)c1OCC	Pf Dd2 inh 3.2µM
Cc1cc(C)n(-c2nc3ccccc3nc2Nc2cc(Cl)ccc2C)n1	none
COc1cc(=O)n2c(c1C(=O)Nc1ccc(C)c(Cl)c1)CCCC2	none
O=C(CSc1ccccn1)N[C@H]1CCOC[C@H]1C1CCOCC1	none
CCCCNC(=O)C1CCc2sc(C(=O)N3CCOCC3)cc2C1 (stereo unspecified)	none
O=C(N[C@@H]1CCN(C(=O)c2ccc(CO)cc2)C[C@H]1O)c1cccnc1	none
COc1cc(NC(=O)CN2C(=O)NC3(CCS(=O)(=O)CC3)C2=O)cc(OC)c1	none
COc1cc2nc(SCC(=O)Nc3cccc(C)c3)n3nc(-c4ccccc4)nc3c2cc1OC	none
COc1ccc(OCC(=O)Nc2cc(-c3cccc(Cl)c3)nn2-c2ccccc2)cc1	none
O=S(=O)(Nc1nc2n(n1)C(c1ccccc1)C=C(c1ccc(Cl)cc1)N2)c1ccccc1 (stereo unspecified)	none
Cc1nc(CCNC(=O)Nc2ccccc2)no1	none
CNC(=O)[C@@H]1CN(C(=O)CCc2ccc(OC)c(OC)c2)C[C@H]1CO	none
Cn1cc(C(=O)NCCc2noc(-c3ccncc3)n2)cn1	none
CC(C)CSc1ccccc1NC(=O)c1sc2nc(-c3ccncc3)ccc2c1N	Pf Dd2 inh 3.2µM
Cc1nc(-n2nc(C)c(Cc3ccc4c(c3)OCO4)c2C)sc1C(=O)Nc1ccc(Cl)cc1	none
CN(C)c1nccnc1OC1CCN(C(=O)CCC(=O)c2ccc(F)cc2)C1 (stereo unspecified)	Pf Dd2 inh 5.62µM
N#Cc1ccc(O[C@@H]2CCOC[C@H]2NC(=O)CCc2cccs2)cc1	none
CCOc1ccc(NC(=O)NC(C)c2c(-n3cccc3)sc(C)c2C)cc1 (stereo unspecified)	none
CSc1ncccc1C(=O)N1CC[C@@](C)(O)[C@@H](O)C1	none
O=C1[C@H]2CN(Cc3ccccc3Cl)C[C@H]2C(=O)N1Cc1ccc2c(c1)OCO2	none
Cc1cn2nc(C(=O)N3CCC(C(=O)NC4CCCCCC4)CC3)cc2c(=O)[nH]1	none
COc1cc2c(cc1OC)C(CNC(=O)c1cccs1)N(C(=O)Nc1ccccc1)CC2 (stereo unspecified)	Pf Dd2 inh 8.91µM
Cc1ccc(Nc2c(-c3ccccc3O)nc3ccc(Br)cn23)cc1	none
O=C(c1ccncc1)N1CCC(Oc2nccnc2N2CCOCC2)C1 (stereo unspecified)	none
CC(=O)N1CCC([C@@H]2CN(C(=O)COc3ccccc3)C[C@H]2CO)CC1	none
COc1ccc(OCCn2c(C(C)Oc3ccccc3)nc3ccccc32)cc1 (stereo unspecified)	none
CCN(C(=O)Cn1cnc2onc(-c3ccc(F)cc3)c2c1=O)c1cc(C)ccc1C	Pf Dd2 inh 10µM
Cc1ccc(-c2cc(N3CCC(CNC(=O)c4ccc(=O)[nH]c4)CC3)n[nH]2)cc1	Pf Dd2 inh 13µM
O=C(c1cn2cc(-c3ccccc3Cl)n(CC3CC3)c(=O)c2n1)N1CC[C@@H](O)C1	none
COCc1nc2nc(-c3ccccc3)c(-c3ccc(O)c(F)c3)cc2n1C	none
CC(NC(=O)c1ccc(Cn2c(SCc3ccccc3)nc3cccnc32)cc1)c1ccccc1 (stereo unspecified)	none
CC1=C[C@@H](CNCc2ccccc2)[C@H](C(C)C)C[C@H]1Cc1nc2c(C)cccc2[nH]1	Pf Dd2 inh 3.55µM
Cc1occc1C(=O)N[C@@H]1CN(c2ncccn2)C[C@H]1CO	none
COCCNC(=O)C1CCCN(C2CCN(C(=O)c3ccc(=O)[nH]n3)CC2)C1 (stereo unspecified)	none
CCN1c2cc(C(=O)NCc3ccc(OC)cc3)ccc2C(=O)N2CCCCCC21 (stereo unspecified)	none
CCc1nc2c(c(-c3ccc(O)cc3)n1)CCN(Cc1ccc(OC)cc1)CC2	Pf Dd2 inh 2µM
